The text below walks through data of PubChem BioAssay (NCI).

This is part of a sample that, as a whole, favours compounds with a hit. Of some 83,000 tested, about 20% had one in any assay.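 A percent growth of 40 corresponds to 60% growth inhibition; 0 means no net growth; -100 means all cells died. Active threshold: below 10.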 Values without a mark were called inactive. Activity calls are given as the source filed them.

Some test systems named below: NCI-H23 lung; NCI-H226 lung; NCI-H322M lung; HOP-62 NSCLC; NCI-H460 lung; HOP-92 NSCLC; NCI-H522 lung; A549/ATCC NSCLC; 786-0 renal; COLO 205 colon; DU-145 prostate; K-562 leukemia; MALME-3M melanoma; MDA-MB-231 breast; RXF 393 renal; SF-539 CNS; UACC-257 melanoma; M14 melanoma; SF-268 CNS; SF-295 CNS.
Test in all cases: NCI-60 one-dose screen, 48 h (100 = growth as untreated, 0 = no growth, -100 = all killed)
Holding throughout (conditions): 10 µM unless noted

On to `NC(=O)[C@@H]1CC2CCC1C2` (some centres undefined), for which the growth in the experiment on NCI-H23 lung is 113%; with NCI-H226 lung, 103%; in the experiment on NCI-H322M lung it was 110%; in the experiment with HOP-62 NSCLC, 103%; with NCI-H460 lung it was 97.2%; in the experiment on HOP-92 NSCLC, 71.1%. Moreover, the growth with NCI-H522 lung is 108%; in the experiment on A549/ATCC NSCLC, 110%; with 786-0 renal it was 101%; in the experiment on COLO 205 colon it was 107%; in the experiment with DU-145 prostate it was 50.4%; in the experiment on K-562 leukemia it was 45.5%. For the same molecule, the growth is 101% in the experiment with MALME-3M melanoma; 123% in the experiment on MDA-MB-231 breast; 110% in the experiment on RXF 393 renal; 91.9% in the experiment on SF-539 CNS; 111% with UACC-257 melanoma; 118% with M14 melanoma.

Take `Cc1ccc(-c2nc3ccc(Cl)cc3c(=O)n2N2C(=O)CSC2c2ccccc2Cl)cc1` (centres undefined): the growth with NCI-H23 lung is 91.1%; with NCI-H226 lung, 86.6%; in the experiment with NCI-H322M lung, 86.7%; in the experiment with HOP-62 NSCLC, 2.48% (active); with NCI-H460 lung, 48.5%; in the experiment on HOP-92 NSCLC, -4.8% (active). The growth in the experiment with NCI-H522 lung was 76.9%; with A549/ATCC NSCLC, 13.2%; in the experiment with 786-0 renal it was 70%; in the experiment with COLO 205 colon, 66.6%; with DU-145 prostate, 73.1%; with K-562 leukemia it was 93.4%. For the same molecule, the growth with MALME-3M melanoma was 65.8%; in the experiment with MDA-MB-231 breast it was 59.9%; with RXF 393 renal, 98.5%; in the experiment on SF-268 CNS it was 60.4%; with SF-539 CNS it was 78.8%; with M14 melanoma, 71.4%.

Regarding `CCN(CC)CCCCCCNc1ccnc2cc(Cl)ccc12`, the growth with NCI-H23 lung is 83.4%; with NCI-H226 lung, 108%; in the experiment on NCI-H322M lung, 96.2%; in the experiment on HOP-62 NSCLC it was 82.6%; in the experiment on NCI-H460 lung, 92.9%; in the experiment on HOP-92 NSCLC, 98.8%. Besides, the growth in the experiment with NCI-H522 lung was 125%; in the experiment with A549/ATCC NSCLC, 96.2%; with 786-0 renal, 90.9%; with COLO 205 colon it was 9.2% (active); in the experiment on DU-145 prostate, 92.8%; in the experiment on K-562 leukemia it was 30.1%. Also, the growth in the experiment with MALME-3M melanoma was 99.6%; in the experiment on MDA-MB-231 breast, 51.8%; with SF-268 CNS it was 77.4%; in the experiment with SF-295 CNS it was 97%; with SF-539 CNS, 52.5%; in the experiment on UACC-257 melanoma it was 102%. Moreover, in the experiment on M14 melanoma, the growth is 38%.

With `COc1cccc2c1C(=O)c1c(O)c3c(c(O)c1C2=O)C[C@@](O)(C(=O)CO)C[C@@H]3OC1C[C@H](N)[C@H](O)[C@H](C)O1` (some centres undefined), the growth is -33.5% (active) in the experiment with NCI-H23 lung; -40.5% (active) in the experiment with NCI-H226 lung; -2.94% (active) with NCI-H322M lung; -29.2% (active) in the experiment on HOP-62 NSCLC; 0.418% (active) with NCI-H460 lung; -26.2% (active) in the experiment on HOP-92 NSCLC. Also, the growth with NCI-H522 lung is -61.1% (active); in the experiment with A549/ATCC NSCLC, 8.81% (active); in the experiment with 786-0 renal, 6.46% (active); with COLO 205 colon, -81.6% (active); in the experiment with DU-145 prostate, 3.11% (active); in the experiment on K-562 leukemia, -2.21% (active). For the same molecule, the growth in the experiment with MALME-3M melanoma is -57.6% (active); in the experiment on MDA-MB-231 breast, -9.32% (active); with SF-268 CNS, -31.7% (active); in the experiment on SF-295 CNS, -22.4% (active); in the experiment on SF-539 CNS, -29.8% (active); in the experiment on UACC-257 melanoma it was -35% (active). Besides, the growth with M14 melanoma was -71.6% (active).

Consider `O=C(/C=C\c1ccc2c(c1)OCO2)/C=C/c1ccc2c(c1)OCO2`, for which the growth in the experiment with NCI-H23 lung is 84.8%; in the experiment on NCI-H226 lung, 67.7%; with NCI-H322M lung it was 99.2%; in the experiment on HOP-62 NSCLC, 91.4%; in the experiment on NCI-H460 lung, 99.1%; in the experiment with HOP-92 NSCLC, 87.8%. Further, the growth with NCI-H522 lung is 97.4%; with A549/ATCC NSCLC it was 92.9%; in the experiment with 786-0 renal, 64.6%; in the experiment on COLO 205 colon, 110%; in the experiment on DU-145 prostate, 90.7%; in the experiment on K-562 leukemia, 4.27% (active). In addition, the growth in the experiment on MALME-3M melanoma is 98.2%; in the experiment on RXF 393 renal it was 85%; in the experiment with SF-268 CNS it was 93.3%; in the experiment on SF-295 CNS it was 89.7%; in the experiment on SF-539 CNS, 26.2%; in the experiment with UACC-257 melanoma, 98.2%. For the same molecule, in the experiment on M14 melanoma, the growth is 40%.

As for `O=C1c2ccccc2C(=Cc2ccccc2)c2ccccc21`, the growth in the experiment on NCI-H23 lung is 2.92% (active); in the experiment on NCI-H226 lung it was 38.7%; with NCI-H322M lung, 66.8%; with HOP-62 NSCLC, 21.3%; in the experiment with NCI-H460 lung it was -6.75% (active); in the experiment with HOP-92 NSCLC, 51.7%. Further, the growth in the experiment with NCI-H522 lung is -25.4% (active); in the experiment with A549/ATCC NSCLC, 19.8%; in the experiment with 786-0 renal, -15.9% (active); in the experiment on COLO 205 colon, -21.1% (active); with DU-145 prostate it was -21.3% (active); in the experiment with K-562 leukemia, 8.16% (active). Further, the growth in the experiment on MALME-3M melanoma is 41.6%; in the experiment with MDA-MB-231 breast, -20.7% (active); in the experiment with RXF 393 renal, -1.26% (active); in the experiment with SF-268 CNS, 10.6%; in the experiment with SF-539 CNS, -26.2% (active); in the experiment with UACC-257 melanoma, 15.7%. Also, the growth in the experiment on M14 melanoma was -20.5% (active).

For `COC(=O)c1cc(=O)nc(N/N=C/c2ccc(C)cc2)s1`, the growth is 107% with NCI-H23 lung; 98.5% in the experiment with NCI-H226 lung; 108% in the experiment with NCI-H322M lung; 98.6% in the experiment with HOP-62 NSCLC; 106% in the experiment on NCI-H460 lung; 66.4% in the experiment with HOP-92 NSCLC. Also, the growth with NCI-H522 lung was 91.9%; in the experiment with A549/ATCC NSCLC it was 101%; in the experiment on 786-0 renal, 103%; in the experiment with COLO 205 colon, 114%; in the experiment on DU-145 prostate, 114%; with K-562 leukemia, 96.1%. The growth in the experiment on MALME-3M melanoma was 94.3%; in the experiment with MDA-MB-231 breast it was 113%; in the experiment with RXF 393 renal, 111%; with SF-268 CNS, 104%; with SF-539 CNS, 102%; in the experiment with UACC-257 melanoma, 97.5%. In addition, the growth in the experiment on M14 melanoma was 99.1%.

Take `CCN(CC)CCCCCNc1cc(OC(=O)c2ccccc2)cc2cccnc12`: the growth in the experiment with NCI-H23 lung is 92%; in the experiment on NCI-H226 lung, 118%; with NCI-H322M lung, 102%; with HOP-62 NSCLC, 98.7%; with NCI-H460 lung, 163%; in the experiment on HOP-92 NSCLC, 99.1%. Further, the growth in the experiment with NCI-H522 lung is 124%; in the experiment on A549/ATCC NSCLC it was 122%; with 786-0 renal it was 100%; in the experiment with COLO 205 colon, 17.3%; with DU-145 prostate it was 111%; in the experiment with K-562 leukemia, 23.8%. The growth in the experiment with MALME-3M melanoma was 95.3%; with MDA-MB-231 breast, 88.2%; in the experiment with SF-268 CNS, 93.2%; in the experiment with SF-295 CNS, 110%; with SF-539 CNS, 150%; in the experiment with UACC-257 melanoma, 120%. For the same molecule, the growth with M14 melanoma was 101%.

On to `O=c1c2sc3ncc(Br)cc3c2ncn1-c1cccc(Cl)c1`, for which the growth with NCI-H23 lung is 87.4%; in the experiment on NCI-H226 lung, 87.3%; in the experiment on NCI-H322M lung, 48.2%; in the experiment on HOP-62 NSCLC, 60.3%; in the experiment with NCI-H460 lung, 24.9%; with HOP-92 NSCLC, 72.7%. Further, the growth is 82.8% in the experiment on NCI-H522 lung; 43% in the experiment with A549/ATCC NSCLC; 89% in the experiment with 786-0 renal; 86.3% in the experiment with COLO 205 colon; 53.3% in the experiment with DU-145 prostate; 81.9% in the experiment with K-562 leukemia. For the same molecule, the growth in the experiment on MALME-3M melanoma was 52.5%; with MDA-MB-231 breast it was 49.5%; with RXF 393 renal it was 73.6%; in the experiment with SF-268 CNS, 64.1%; in the experiment on SF-539 CNS, 81.4%; with UACC-257 melanoma it was 88.4%. In the experiment with M14 melanoma, the growth is 76%.
